# Screening results: PubChem BioAssay, several laboratories
# This is a sample that favours compounds with a hit; in the whole collection about 1.8% have one here.
# SSB-PriA inh – K. pneumoniae PriA-SSBct interaction inhibition | inhibition, % at 33 µM | 430,000 tested, 0.6% active | AlphaScreen SSBct-PriA binding, biotinylated peptide; in the data active = inhibition mostly above about 37%, no sharp cut-off; inactive = mostly below about 20%
# Sa ugtP lethal – kills S. aureus RN4220 lacking UgtP; S. aureus RN4220 ugtP deletion, OD600 growth, 16 h; growth inhibition, % (concentration not given with the values); 330,000 tested, 0.54% active; AID 1259309; in the data active = growth inhibition above about 68%
# PfHsp40 rescue – rescue of PfHsp40-mediated yeast toxicity | S. cerevisiae expressing PfHsp40, growth rescue, ATP luminescence | growth rescue, % at 12.5 µM | 340,000 tested, 0.68% active | AID 504582; in the data active = growth rescue above about 28%, passing the limit was not always enough;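 note: yeast W303a lacking pdr1 and pdr3 grown in galactose medium; growth measured after three days at 30 °C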
# Sa RN4220 lethal – S. aureus RN4220 growth inhibition; OD600, 16 h; inhibition, % (no concentration beside the values); 330,000 tested, 0.33% active; AID 1259311; in the data active = inhibition above about 85%
# VHR inh abs – inhibitors of human VHR1 phosphatase (DUSP3). inhibition, % at 13.3 µM. 290,000 tested, 0.52% active. P51452. recombinant VHR phosphatase, pNPP absorbance; in the data active = inhibition above about 50%
# Target sequence (P51452 whole entry, looked up): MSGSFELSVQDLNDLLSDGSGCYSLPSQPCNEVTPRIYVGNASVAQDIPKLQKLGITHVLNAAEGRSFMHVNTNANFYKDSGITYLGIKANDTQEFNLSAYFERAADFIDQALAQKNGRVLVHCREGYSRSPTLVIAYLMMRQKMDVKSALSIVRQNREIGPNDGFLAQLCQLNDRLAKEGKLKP
# Mtb hypoxia rep – Mtb hypoxia fluorescent reporter inhibition. M. tuberculosis hypoxia-regulated fluorescent reporter, fluorescence. fluorescence inhibition, % (test concentration not listed). 300,000 tested, 0.1% active; in the data active = fluorescence inhibition mostly above about 23%, no sharp cut-off; inactive = mostly below about 17%
# Hits are given with their value; – = inactive; ? = inconclusive; · = not tested or not shown.
SMILES,SSB-PriA inh,Sa ugtP lethal,PfHsp40 rescue,Sa RN4220 lethal,VHR inh abs,Mtb hypoxia rep
CC(C)c1cc(NCCOCCO)n2c(nc3ccccc32)c1C#N,39,–,–,–,–,–
CN(C1CC1)S(=O)(=O)c1ccc(C(=O)Nc2nnc(Cc3cccs3)o2)cc1,74,·,·,·,·,·
CN=C(C)C(C(=O)OC)=C(O)c1c(F)cccc1F,–,·,·,·,·,·
CCc1nnc(NC(=O)CSc2nnc(-c3ccc(OC)cc3)n2C)s1,–,–,–,–,–,–
COc1ccc(OCc2cc(C(=O)NC(C)c3cnn(C)c3)no2)c(Cl)c1 (stereo unspecified),–,–,–,–,–,–
CC12CN3CC(C)(CN(C1)C3c1ccccc1F)C2 (stereo unspecified),–,–,61,–,–,–
CC(=O)NC(c1cc(Cl)c2cccnc2c1O)C1CC1 (stereo unspecified),–,–,–,–,·,–
O=c1c(C=NNc2ccccc2)c(Sc2nnnn2-c2ccccc2)nc2ccccn12,–,–,·,–,·,–
O=C(NCCC1=CCCCC1)c1c(O)nc2sccn2c1=O,–,–,372,–,·,–
O=[N+]([O-])c1ccc(Sc2nc3ccccc3o2)c([N+](=O)[O-])c1,–,–,–,–,–,–
COc1ccc(-c2cn3c(C(=O)Nc4nccs4)csc3n2)cc1,–,·,·,·,·,·
Oc1cc(-c2cccnc2)cc2cccnc12,54,100,–,100,·,–
CCOC(=O)c1c(NC(=O)CSc2nc(C)nc3sc4c(c23)CCCC4)sc2c1CCC(C)C2 (stereo unspecified),–,·,·,·,·,·
CCOC(=O)N1CCC(N(CCN(C)C)C(=S)Nc2ccc(OCC)cc2)CC1,·,–,·,–,54,–
Cc1cccc(-c2noc(-c3cc(-c4ccccc4C)n[nH]3)n2)c1,–,·,·,·,·,·
CSc1nc2ccc(NC(=O)c3ccccc3SC)cc2s1,–,·,·,·,·,·
O=C(C[n+]1ccc(CCSc2ccc(F)cc2)cc1)c1ccccc1,46,–,–,–,–,–
CCOc1c(OC(C)=O)ccc(/C=C/c2ccc3cccc(OC(C)=O)c3n2)c1[N+](=O)[O-],–,–,–,–,–,–
Cc1onc(-c2ccccc2Cl)c1C(=O)NCCN1CCN(c2ccccc2F)CC1,–,·,·,·,·,·
CNc1nc(-c2ccccn2)nnc1-c1ccccc1,91,–,–,–,–,·
CCN(CC)CCN(C(=O)CCS(=O)(=O)c1ccccc1)c1nc2cc3c(cc2s1)OCO3,–,–,–,–,–,–
O=C(Nc1nnc(-c2cccs2)o1)c1cccc(Oc2ccccc2)c1,–,100,500,99,–,–
CNCC(CC1CCCCC1)NCC(CC(C)C)NCCc1cccc(C(F)(F)F)c1 (stereo unspecified),·,–,·,89,·,·
Cc1ccc2c(C)c(C(=O)N3CCN(c4ncccn4)CC3)oc2c1C,84.7,–,–,–,–,–
CCOC(=O)CN1C(=O)N[C@@H](c2cccc(F)c2)C(C(C)=O)=C1C,–,·,–,·,·,·
SMILES,SSB-PriA inh,Sa ugtP lethal,PfHsp40 rescue,Sa RN4220 lethal,VHR inh abs,Mtb hypoxia rep
Cc1c2ccncc2c(C)c2c1[nH]c1ccccc12,–,100,–,98,–,60
CCOC(=O)c1cnn2ccc(NC(=O)C3(c4ccccc4)CCOCC3)cc12,–,·,·,·,·,·
O=C(c1csc(NS(=O)(=O)c2ccccc2)n1)N1CCN(c2ccccc2F)CC1,–,·,·,·,·,·
Clc1cc2nc3ccccn3c2cc1Cl,–,–,152,–,–,·
CC(C)N(C(=O)Nc1ccc2nccnc2c1)C(C)C,79,–,–,–,–,·
Cc1ccc(S(=O)(=O)c2ccc([N+](=O)[O-])o2)cc1,–,·,265,·,·,·
Cc1ccc(O)c(C(=O)CC(=O)c2ccccc2Cl)c1,–,99,–,100,–,–
COc1ccc2c(c1)OCC1C2N2C(=O)c3cc(OC)ccc3NC(=O)[C@@]2(C)C1c1ccccc1 (stereo partly specified),·,–,·,–,·,–
Cc1ccc(Cl)cc1NC(=O)C1CCCN1S(=O)(=O)c1ccc(-c2ccc(=O)[nH]n2)s1 (stereo unspecified),–,96.6,–,96.5,–,–
O=C(COc1ccc(F)cc1)Nc1ccc2c(c1)N(C(=O)C1CCCC1)CC2,–,·,·,·,·,·
O=C(Nc1ccc(S(=O)(=O)N2CCOCC2)cc1)c1cccs1,–,–,–,–,–,·
O=C(CNS(=O)(=O)c1cccc(Cl)c1)NC1CCN(c2ccccn2)C1 (stereo unspecified),–,·,·,·,·,·
O=C(CNC(=O)c1ccco1)OC(C(=O)c1ccccc1)c1ccccc1 (stereo unspecified),–,–,–,–,–,·
CC(C)c1ccc2c(c1)sc(=NC(=O)c1ccc(S(=O)(=O)N(C)C)cc1)n2C,–,·,·,·,·,·
COc1cccc(NCc2cc(=O)oc3cc(C)c(O)cc23)c1,–,99.9,·,97.3,52.0,–
Cc1csc(NC(=O)CSc2nc(N)c(NC(=O)c3ccc(F)cc3)c(=O)[nH]2)n1,–,·,·,·,·,·
CC(=NNC(=S)N1CC2CCC(CC2)C1)c1ccncn1,–,·,97.8,·,·,·
CCCCCCCCCCCCCCCC[N+](C)(C)C,–,100,?,100,·,–
FC(F)(F)Sc1ccc(NC(=S)NCc2ccccc2)cc1,–,–,148,–,–,–
COc1ccc(NC(=S)Nc2cc(-c3ccccc3)[nH]n2)cc1Cl,–,–,–,–,–,–
Cc1c2ccncc2cc2c1[nH]c1ccccc12,–,–,–,–,·,–
CC1CCCN(S(=O)(=O)c2ccc(C(=O)Nc3nnc(Cc4cccs4)o3)cc2)C1 (stereo unspecified),37,·,·,·,·,·
NC(=O)C1=CC(c2ccc3c(c2)OCO3)CC(OCCCCO)O1 (stereo unspecified),·,–,·,–,·,–
O=[N+]([O-])c1ccc(N2CCCCCC2)c2ncccc12,42,–,–,–,–,–
CCc1nnc(NS(=O)(=O)c2ccc(NS(=O)(=O)c3ccccc3[N+](=O)[O-])cc2)s1,–,–,–,–,–,–
SMILES,SSB-PriA inh,Sa ugtP lethal,PfHsp40 rescue,Sa RN4220 lethal,VHR inh abs,Mtb hypoxia rep
Cc1ccc2sc(NNC(=O)c3c(F)cccc3F)nc2c1C,–,·,·,·,·,·
CN(C)S(=O)(=O)NCC1CC(=O)N(Cc2ccccc2)C1 (stereo unspecified),–,·,·,·,·,·
CCNC(=S)N1CCN(c2ccccn2)CC1,–,–,–,–,–,–
CCCc1cc(=O)n2[nH]cc(-c3ccc(Cl)cc3)c2n1,–,99,–,99,–,–
CN(C)CCCN(C(=O)c1cc2c(ccc3ccccc32)oc1=O)c1nc2cc3c(cc2s1)OCCO3,66,·,·,·,·,·
CC(=O)c1cccc(NC(=S)N2CCN(CCN3C(=O)c4cccc5cccc(c45)C3=O)CC2)c1,–,–,–,–,–,–
CCN1CCCc2cc(CCNC(=O)C(=O)NCCc3ccccc3)ccc21,–,·,·,·,·,·
C[n+]1c2n(c3ccccc31)N=C(c1cc(C(C)(C)C)c(O)c(C(C)(C)C)c1)CS2,–,98,?,99,–,·
O=C(NCCCN1CCCC1=O)c1c(O)nc2ccccn2c1=O,–,–,–,–,52,–
O=C(NCCCN1CCOCC1)c1cc2ccccc2oc1=O,–,–,–,–,–,–
Cn1cnc(S(=O)(=O)Nc2cnn(C3CCOC3)c2)c1 (stereo unspecified),–,·,·,·,·,·
O=C(CSc1nccn1Cc1ccc(Cl)cc1)Nc1ccc2c(c1)OCCO2,42,·,·,·,·,·
Cc1ccccc1-c1nc(C#N)c(N2CCOCC2)o1,70,·,·,·,·,·
COc1ccc2oc(C(=O)OCC(=O)N3C(C)CCCC3C)c(C)c2c1 (stereo unspecified),–,–,–,–,–,–
O=[N+]([O-])c1ccc(O)c(/C=N/NC2=NS(=O)(=O)c3ccccc32)c1,·,·,–,·,–,·
Cn1nc(CNC(=O)c2cccn(C)c2=O)cc1C1CC1,–,·,·,·,·,·
O=C(CC1CSc2nc3c(cnn3-c3cccc(Cl)c3)c(=O)n21)Nc1nccs1 (stereo unspecified),–,·,·,·,·,·
